Screen size: about 16,000 compounds; about 5,800 (36%) were called active. Not shown: some 23% with an inconclusive outcome. The list shows a part of the results. A number with no mark means an inactive call. The call rests on the fitted dose curve; in most records, active means well fitted curve in the direction sought with a large enough effect; inconclusive means small, poorly fitted or top-dose-only effect, or effect the other way; inactive means no such curve, though single readings can be large or run the other way.
On the % scale 0 is the no-effect control and ±100 the full control effect.

In the test the target is Cytochrome P450 2C19 (Homo sapiens) (UniProt P33261). In words: Cytochrome panel assay with activity outcomes. Particulars: recombinant CYP, pro-luciferin dealkylation, luminescence, p450-cyp2c19; series mostly up to 57.1 µM; activity, negative = inhibition: at the top concentration.
Cytochrome P450 2C19 (Homo sapiens), sequence (P33261 whole entry, looked up): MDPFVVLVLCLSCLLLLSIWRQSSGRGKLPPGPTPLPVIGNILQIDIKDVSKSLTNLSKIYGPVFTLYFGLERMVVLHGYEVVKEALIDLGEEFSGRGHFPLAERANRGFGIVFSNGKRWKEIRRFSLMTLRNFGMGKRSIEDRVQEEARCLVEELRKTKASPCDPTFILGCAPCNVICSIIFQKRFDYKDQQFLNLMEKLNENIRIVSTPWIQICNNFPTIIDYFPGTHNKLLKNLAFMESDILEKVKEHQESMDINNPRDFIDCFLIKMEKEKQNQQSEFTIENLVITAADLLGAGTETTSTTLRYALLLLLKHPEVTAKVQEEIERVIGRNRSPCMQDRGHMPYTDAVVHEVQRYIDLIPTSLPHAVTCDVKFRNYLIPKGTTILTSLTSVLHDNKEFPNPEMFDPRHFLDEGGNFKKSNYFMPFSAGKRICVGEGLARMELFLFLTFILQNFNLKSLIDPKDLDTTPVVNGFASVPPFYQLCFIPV
`N#C/C(=C\c1cccs1)C(=O)NCC1CCCO1` (stereo not given): the “activity, negative = inhibition” value was -16.4%.
As for `COC(=O)c1[nH]c2ccc(Br)cc2c1NC(=O)CN1CCN(C2CCCCC2)CC1`, the AC50 is 15.8 µM (active).
As to `CCOc1c(Cl)cc(C(=O)Nc2ccccc2-c2ccccc2)cc1Cl`, the AC50 was 2.51 µM (active).
For the compound `C[C@@H](C(=O)Nc1ccc2ccccc2c1)[C@@H]1C[C@@]1(C)[C@@H](NC(=O)Oc1ccc(F)cc1)c1ccccc1`, the “activity, negative = inhibition” value is -43.6%.
Turning to `COc1ccccc1CN1CCC2(CCNCC2)CC1`, the “activity, negative = inhibition” value was -22.3%.
As to `NC(=O)c1nnn(Cc2cc(Cl)c(C(=O)c3ccc(Cl)cc3)c(Cl)c2)c1N`, the activity, negative = inhibition was -30.1% [at 11.4 µM].
Consider `Cc1cccc(OCCn2c(S(=O)(=O)O)nc3ccccc32)c1`, for which the “activity, negative = inhibition” value is -37.5%.
Take `CC(=O)N1CCC2(CC1)CN(Cc1ccccc1)C2`: the “activity, negative = inhibition” value was 8.15%.
Take `Cc1ccc(S(=O)(=O)N[C@H](CO)C(=O)O)cc1`: the activity, negative = inhibition was -10.2% [at 11.4 µM].
For `CCN1CCN(c2nn3c(=O)c4ccccc4nc3c3ccccc23)CC1`, the “activity, negative = inhibition” value was -58.2%.
For `COc1ccc2[nH]cc(CCNc3ccnc(-c4c(C)noc4C)n3)c2c1`, the half-maximal activity concentration (AC50) was 1.58 µM (active).
On the same count and under the same terms, in the case of `S=C(Nc1cccc(Cl)c1)NC1CCCCC1` it was 7.08 µM (active); in that of `CCOc1cc(CNCCO)cc(Br)c1OCc1ccccc1Cl`, 7.08 µM (active).
Turning to `Nc1nc2c(nc(Br)n2[C@@H]2O[C@H]3COP(=O)(O)O[C@@H]3[C@H]2O)c(=O)[nH]1`, the “activity, negative = inhibition” value was 36.8%.
Turning to `NC(=O)NC(=O)Nc1ccccc1Cl`, the “activity, negative = inhibition” value is -12.5%.
The same measure, in the same setting: in the case of `COc1ccccc1-c1nc(N2CCOCC2)c2ccccc2n1` it was -12.8%.
`O=C(NC1(C(F)(F)F)C(=O)Nc2c1c(=O)[nH]c(=O)n2-c1ccc(F)cc1)c1cccnc1` (stereo not given): the “activity, negative = inhibition” value is -21.4%.
Take `COc1cc2c(CCNC(C)=O)c[nH]c2cc1Cl`: the AC50 is 5.01 µM (active).
For the compound `O=C(CN1CCN(c2ncccn2)CC1)NCCC1=CCCCC1`, the AC50 was 4.47 µM (active).
Still for that read-out and setting: the result for `O=C(Nc1cccnc1Cl)C1c2ccccc2Oc2ccccc21` reads 0.794 µM (active).
As to `COc1ccc(C(F)(F)F)cc1N/C=C\c1nnnn1-c1ccccc1`, the concentration at half-maximal activity (AC50) is 1.12 µM (active).
Take `CCOc1cc(/C=C2/SC(=O)N(CC(=O)N3CCc4ccccc4C3)C2=O)ccc1OCC(=O)O`: the “activity, negative = inhibition” value was 2.89%.
As to `Cc1ccc(CCN2CC(C(=O)NCCCN(C)Cc3ccccc3)CC2=O)cc1` (stereo not given), the “activity, negative = inhibition” value was 7.47%.
`Cc1cnc(CNc2ccnc(-c3cccc(NS(C)(=O)=O)c3)n2)cn1`: the AC50 result was “inactive”.
For `COc1ncc2nc(-c3ccccc3)c(=O)n(C)c2n1`, the “activity, negative = inhibition” value was -34.3%.
As for `Clc1ccc(Cc2nc(-c3cccnc3)no2)cc1`, the concentration at half-maximal activity (AC50) was 1.78 µM (active).
Same read-out and setting: the result for `O=C(N/N=C/c1c[nH]c2ccc(Br)cc12)c1ccn(Cc2ccc(Cl)cc2)n1` reads 3.55 µM (active).
With `N#CC1=C(SCC(N)=O)NC2=C(C(=O)c3ccccc32)C1c1ccc(Cl)cc1` (stereo not given), the AC50 was 3.98 µM (active).
Turning to `Cc1cc(C)n(-c2nc(NCC(C)O)c3c4c(sc3n2)COC(C)(C)C4)n1` (stereo not given), the “activity, negative = inhibition” value is -19.4%.
Consider `CCCNS(=O)(=O)c1ccc(OCC(=O)OC)cc1`, for which the AC50 is 10 µM (active).
The same measure, in the same setting: the result for `Cn1cc([N+](=O)[O-])c(C(=O)Nc2cc(Oc3cccnc3)cc([N+](=O)[O-])c2)n1` reads 7.94 µM (active).
Turning to `CCn1cc(C(=O)N/N=C(/C)c2ccc(F)cc2)c(=O)c2cc(F)c(N3CCCC3)cc21`, the AC50 is 4.47 µM (active).
Consider `CC(C)NC(=O)N1CCC2(CC1)CCN(C(=O)c1cccc(F)c1)CC2`, for which the “activity, negative = inhibition” value was 0.929%.
In the case of `O=C(CN1C(=O)c2ccccc2S1(=O)=O)Nc1ccccc1`, the “activity, negative = inhibition” value was -22%.
`C[C@H](Oc1ccccc1)C(=O)N[C@@H]1C(=O)N2[C@@H]1SC(C)(C)[C@@H]2C(=O)O`: the activity, negative = inhibition is 28.6% [at 25.6 µM].
On the same count and under the same terms, the result for `COCCn1c(C)cc2c(c1=O)C(c1ccccc1F)C(C#N)=C(N)O2` (stereo not given) reads 17.4%; that for `c1ccc2oc(C3=NCCN3)cc2c1`, -37.9%.
Take `CO[C@@H]1COC(=O)[C@H]2CCCN2C(=O)[C@@H](C)COC(=O)[C@H](COCc2ccccc2)NC(=O)C/C=C\[C@H]1C`: the activity, negative = inhibition is 12.9% [at 11.4 µM].
Regarding `O=C(Nc1cc(Sc2ccccn2)cc([N+](=O)[O-])c1)c1ccc(Cl)cc1`, the AC50 was 3.16 µM (active).
In the case of `CCOC(=O)c1c(NC(=O)c2ccc(S(=O)(=O)N3CCOCC3)cc2)sc2c1CCN(C)C2`, the “activity, negative = inhibition” value was 30.2%.
On the same count and under the same terms, the result for `CCc1ccc2c(-c3cccc(Cl)c3)nc(=O)n(CC)c2n1` reads -44.4%.
As to `O=C1C(Cl)=C(Nc2ccc(S(=O)(=O)Nc3ccccn3)cc2)C(=O)c2ccccc21`, the AC50 was 0.794 µM (active).
Turning to `COc1cc2c(C(=O)NCc3ccc(C)o3)cn(CC(C)C)c(=O)c2cc1OC`, the half-maximal activity concentration (AC50) is 35.5 µM (active).
With `Cc1noc(C)c1-c1nc(Nc2ccccc2)c2ccccc2n1`, the “activity, negative = inhibition” value is 0.272%.
With `Cc1ccccc1C(=O)c1cccn1CC(=O)NCc1ccco1`, the AC50 is 11.2 µM (active).
With `O=C(c1cnccn1)N1CCC[C@@]2(CCN(Cc3ccncc3)C2)C1`, the half-maximal activity concentration (AC50) was 10 µM (active).
Still for that read-out and setting: the result for `COc1cccc(N2CCN(C(=S)Nc3cccc(C)c3)CC2)c1` reads 7.94 µM (active).
Consider `O=c1c2ccccc2c(-c2ccccc2)nn1-c1ccc(Cl)c(Cl)c1`, for which the AC50 is 2.51 µM (active).
In the case of `Cc1ccc(CS(=O)(=O)CCC(=O)NCCCN2CCCC2=O)cc1`, the “activity, negative = inhibition” value is 54.4%.
The same measure, in the same setting: in the case of `Cc1ccc(C)c(-n2c(Cc3cc(=O)[nH]c(=O)[nH]3)nnc2SCC(=O)NCC2CCCO2)c1` (stereo not given) it was -5.1%.

Values taken from PubChem BioAssay AID1851 (National Center for Advancing Translational Sciences (NCATS), 2009).
